Laboratory results published in PubChem BioAssay (NCI).
Compounds without any hit were thinned out: in the full panel of roughly 83,000, 20% have a hit.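 Assay: single dose, 48 h. Readout: percent growth (0 = no net growth; negative = cell death). Active: <10.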 The source made the active and inactive calls.

What was measured:
Assay in all cases: NCI-60 one-dose screen, 48 h (100 = growth as untreated, 0 = no growth, -100 = all killed)
Conditions in all cases: 10 µM unless noted
[1] = tested on: NCI-H226 lung
[2] = tested on: NCI-H322M lung
[3] = tested on: HOP-62 NSCLC
[4] = tested on: NCI-H460 lung
[5] = tested on: HOP-92 NSCLC
[6] = tested on: NCI-H522 lung
[7] = tested on: A549/ATCC NSCLC
[8] = tested on: COLO 205 colon
[9] = tested on: 786-0 renal

Measured: growth

CO[C@@H]1[C@H](N(C)C(=O)c2ccccc2)C[C@@H]2O[C@]1(C)n1c3ccccc3c3c4c(c5c6ccccc6n2c5c31)C(=O)NC4=O
inactive: [1] 29% | [2] 38.9% | [3] 28.5% | [4] 48.2% | [6] 21.2% | [7] 27.3%
active: [5] 4.48% | [8] 2.3%

Cc1cc(NC(=O)c2cnc(N3CCN(CCOCCOCCOCCOCCC(=O)N[C@H](C(=O)N4C[C@H](O)C[C@H]4C(=O)N[C@@H](C)c4ccc(-c5scnc5C)cc4)C(C)(C)C)CC3)cn2)c2ncccc2c1
inactive: [2] 35.6% | [7] 66.7% | [9] 29.9% | [8] 47.1%
active: [1] 1.46% | [3] 4.92% | [4] 7.54% | [5] 4.9% | [6] -15.6%

C[C@]12C[C@H]1CC[C@]1(C)[C@@H]2CC[C@@]23C[C@H](CC[C@H]21)[C@@](O)(CO)C3
active: [9] -80.1%
inactive: [1] 96.8% | [2] 94.2% | [3] 109% | [4] 94.3% | [5] 92.9% | [6] 87% | [7] 99.6% | [8] 109%

S=c1[nH]cccc1-c1nnc2n1Nc1nc3ccccc3cc1CS2
inactive: [1] 91.1% | [2] 101% | [3] 90.1% | [4] 99.6% | [5] 99.5% | [6] 89% | [7] 110% | [9] 100% | [8] 111%

Cn1c2c(Cl)c(Cl)ccc2c2cc(N)[nH]c(=O)c21
inactive: [2] 103% | [3] 51.3% | [4] 81.9% | [5] 29.9% | [7] 15.1% | [9] 70.2% | [8] 92.1%

CC(=O)N1N=C(c2cccc(Nc3ccncc3)c2)CC1c1ccccc1 (stereo not given)
inactive: [1] 95.3% | [2] 93.3% | [3] 92.5% | [4] 95.1% | [5] 55.9% | [6] 91.7% | [7] 85.2% | [8] 81.5%
active: [9] 4.92%

COc1ccc(-c2nc(N/N=C/c3c[nH]c4ccccc34)nc(N3CCOCC3)c2C#N)cc1
inactive: [1] 105% | [2] 94.1% | [3] 105% | [5] 69.1% | [6] 99.7% | [7] 92.4% | [9] 45.9% | [8] 78.5%

S=c1[nH]cccc1-c1nnc2n1Nc1nc3ccc(Cl)cc3cc1CS2
inactive: [1] 94.9% | [2] 103% | [3] 108% | [4] 102% | [5] 107% | [6] 82.6% | [7] 107% | [9] 98.8% | [8] 122%

COc1ccc(C(O)c2cc3c(N)c(C(=O)Nc4cccc(OC)c4)sc3nc2C)cc1 (stereo not given)
active: [4] 1.65% | [7] 9.44% | [8] -42.8%
inactive: [1] 45.9% | [2] 38.8% | [3] 26.5% | [5] 37% | [9] 33.9%

O=C(Nc1cccc(Cl)c1)Oc1c(Br)c(Br)c(Br)c(Br)c1Br
inactive: [1] 81.3% | [2] 107% | [3] 56.1% | [5] 66.5% | [7] 73.7% | [9] 93.8% | [8] 100%

COc1ccc(Cn2nc3c(c2-c2cc(OC)c(OC)c(OC)c2)-c2oncc2CC3)cc1
inactive: [1] 106% | [2] 99% | [3] 96.7% | [4] 107% | [5] 78.2% | [6] 12.7% | [7] 95.2% | [9] 85.1% | [8] 99.1%

COc1ccccc1/C=C1\COc2ccc(-c3ccccc3)cc2C1=O
active: [3] -55.3% | [9] -49.2% | [8] 9.86%
inactive: [1] 88.4% | [2] 80% | [4] 12.2% | [5] 49.3% | [6] 51.9% | [7] 37.8%

N/C(=N\N=C\c1cc2ccccc2[nH]1)N/N=C/c1cc2ccccc2[nH]1
inactive: [1] 93.7% | [2] 100% | [3] 95.7% | [4] 95.7% | [5] 76.6% | [6] 98% | [7] 101% | [9] 98.7% | [8] 102%
